Reference: PubChem BioAssay AID624405 (Broad Institute, 2012)
About 250 (13%) of roughly 1,900 compounds were called active. Roughly 4% stayed inconclusive and do not appear here.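 The calls were made as follows: active = fitted curve reaches 40% rescue activity at or below the top valid dose, in every test run; inconclusive = test runs disagree, some active and some inactive; inactive = every run misses the threshold or moves the wrong way.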 A selection follows. Entries that show only a call come without a potency. Potency and affinity values are given separately.

Assay: rescue of simvastatin-induced ATP loss – cell-based, C2C12 myotubes, ATP luminescence, cherry pick, dose response (AID 624405);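 also: myotubes are challenged with simvastatin at 10 µM to lower ATP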
Details: 48 h, scaled: DMSO wells 0, geranylgeraniol wells 100; series mostly up to 19.5 µM

Row | SMILES | outcome
1 | COc1ccc(CN(C)C[C@H]2Oc3ccc(NS(=O)(=O)c4ccc(F)cc4)cc3CC(=O)N([C@@H](C)CO)C[C@@H]2C)cc1 | inactive
2 | COC(=O)CCC(=O)Nc1sc(C)c(C)c1C(N)=O | inactive
3 | C[C@@H]1CCCCO[C@@H](CN(C)C(=O)C2CCCCC2)[C@H](C)CN([C@@H](C)CO)C(=O)c2cc(NS(=O)(=O)c3ccccc3)ccc2O1 | inactive
4 | COc1ccc(CN2[C@@H]3CNc4ccccc4[C@@H]3[C@@H]2CO)cc1 | inactive
5 | C[C@@H]1CCCCO[C@H](CN(C)C(=O)NC2CCCCC2)[C@H](C)CN([C@@H](C)CO)C(=O)c2cc(NC(=O)Nc3cccc4ccccc34)ccc2O1 | inactive
6 | C[C@H](CO)N1C[C@H](C)[C@@H](CN(C)Cc2ccc(Oc3ccccc3)cc2)Oc2ccc(NC(=O)Cc3cn(C)c4ccccc34)cc2CC1=O | inactive
7 | O=C(OCC(=O)N1CCOCC1)c1ccccc1SCC(=O)N1CCCC1 | inactive
8 | C[C@H](CO)N1C[C@H](C)[C@@H](CN(C)Cc2ccc(C(F)(F)F)cc2)Oc2ccc(NS(=O)(=O)c3cccs3)cc2CC1=O | inactive
9 | CC(=O)N1CCN(c2nnnn2-c2ccccc2)CC1 | inactive
10 | COCc1cc(C)nc(N2CCN(Cc3ccccc3)CC2)c1C#N | inactive
11 | COc1ccc(S(=O)(=O)Nc2ccc3c(c2)C(=O)N([C@@H](C)CO)C[C@@H](C)[C@H](CN(C)C(=O)c2ccccc2)OCCCC[C@@H](C)O3)cc1 | inactive
12 | COc1ccc2[nH]c(=O)c(CN(CCc3ccccc3)C(C)=O)cc2c1 | inactive
13 | COc1ccc2[nH]c(=O)c(CNc3ccc(C)c(C)c3)cc2c1 | inactive
14 | CC(=O)N1C=CN(C(C)=O)C(c2cn(C)c3ccccc23)C1c1cn(C)c2ccccc12 (stereo unspecified) | inactive
15 | Cc1cc(C)nc(NC(=NCCc2c[nH]c3ccccc23)NC(=O)c2ccco2)n1 | inactive
16 | O=C(Cc1coc(-c2ccc(F)cc2)n1)Nc1ccccc1 | inactive
17 | CCCCCNC(=O)C1CC=CCC1C(=O)O (stereo unspecified) | inactive
18 | C[C@@H]1CN([C@H](C)CO)C(=O)Cc2cc(NC(=O)CCCCCC(=O)Nc3ccccc3N)ccc2O[C@H]1CN(C)CC1CCCCC1 | inactive
19 | C[C@H]1CN([C@@H](C)CO)C(=O)Cc2cc(NC(=O)CCCCCC(=O)Nc3ccccc3N)ccc2O[C@@H]1CN(C)CC1CCCCC1 | inactive
20 | COc1ccc(S(=O)(=O)N(C)C[C@@H]2OCCCC[C@H](C)Oc3ccc(NC(=O)Nc4ccc(C(F)(F)F)cc4)cc3C(=O)N([C@@H](C)CO)C[C@@H]2C)cc1 | inactive
21 | OC[C@H]1[C@@H]2c3ccccc3NC[C@@H]2N1Cc1ccccc1Cl | inactive
22 | CCOc1ccccc1OCCOc1ccccc1CC | inactive

Row | SMILES | outcome
23 | COc1ccc(NC(=O)N(C)C[C@@H]2OCCCC[C@@H](C)Oc3ccc(NS(=O)(=O)c4c(C)noc4C)cc3C(=O)N([C@H](C)CO)C[C@H]2C)cc1 | inactive
24 | C[C@@H]1CN([C@@H](C)CO)C(=O)c2cc(NC(=O)Cc3cn(C)c4ccccc34)ccc2O[C@H]1CN(C)S(=O)(=O)c1cccs1 | inactive
25 | CC(C)(C)c1cc(C(F)(F)F)c(C#N)c(=O)[nH]1 | inactive
26 | C=CCn1c(COc2ccc(Cl)cc2)nnc1SCC(=O)c1c(N)n(C)c(=O)n(C)c1=O | inactive
27 | COc1ccc(S(=O)(=O)Nc2ccc3c(c2)CC(=O)N([C@H](C)CO)C[C@@H](C)[C@@H](CN(C)Cc2ccc(C(F)(F)F)cc2)O3)cc1 | inactive
28 | CCOC(=O)C1CCN(C=Nc2cc(C)on2)CC1 | inactive
29 | COc1ccc(S(=O)(=O)Nc2ccc3c(c2)C(=O)N([C@@H](C)CO)C[C@H](C)[C@@H](CN(C)S(=O)(=O)c2ccc(F)cc2)OCCCC[C@H](C)O3)cc1 | inactive
30 | NC(=O)C1CCN(Cc2nc3cc(Cl)ccc3c(=O)[nH]2)CC1 | inactive
31 | C[C@@H]1CCCCO[C@@H](CN(C)C(=O)Nc2cccc3ccccc23)[C@H](C)CN([C@@H](C)CO)C(=O)c2cc(NS(=O)(=O)c3ccc(Cl)cc3)ccc2O1 | inactive
32 | CCC/C(=C1/c2ccccc2C(=O)N1c1ccccc1)c1ccc2c(c1)OCCO2 | inactive
33 | C[C@H](CO)N1C[C@H](C)[C@@H](CN(C)Cc2ccccc2F)Oc2ncc(C3=CCCCC3)cc2C1=O | inactive
34 | C[C@@H]1CN([C@H](C)CO)C(=O)Cc2cc(NC(=O)Cc3cn(C)c4ccccc34)ccc2O[C@H]1CN(C)Cc1ccc(-c2ccccc2)cc1 | inactive
35 | COc1ccccc1CNc1ncnc2c1nnn2Cc1ccccc1 | inactive
36 | COc1ccc(CNc2ncnc3cc(OC)c(OC)cc23)cc1 | inactive
37 | CC(c1ccco1)N(C(=O)Nc1ccc(Cl)cc1)c1ccccn1 (stereo unspecified) | inactive
38 | COc1ccc(-n2nnnc2SCC(=O)N2CCCc3ccccc32)cc1OC | inactive
39 | COc1ccccc1-c1nnc(SCC(=O)N2CC(C)CC(C)C2)o1 (stereo unspecified) | inactive
40 | CNC[C@@H]1Oc2ccc(NC(=O)Nc3ccc(C(F)(F)F)cc3)cc2CC(=O)N([C@@H](C)CO)C[C@@H]1C | inactive
41 | CCOc1cc(CNCc2ccncc2)cc(Br)c1OCc1ccccc1F | inactive
42 | COc1ccc2c(c1)c(C(=O)OCCN(C)C)c(C)n2C | inactive
43 | O=C(COc1ccccc1)Nc1ccc(S(=O)(=O)N2CCCC2)cc1 | inactive
44 | Cc1c(C(=O)N2CCOCC2)oc2ccc(S(=O)(=O)N3CCCC3)cc12 | inactive

Row | SMILES | outcome
45 | C[C@H]1CCCCO[C@@H](CN(C)C(=O)Nc2cccc3ccccc23)[C@@H](C)CN([C@@H](C)CO)C(=O)c2cc(NS(=O)(=O)c3ccc(Cl)cc3)ccc2O1 | inactive
46 | C[C@@H]1CN([C@H](C)CO)C(=O)c2cc(C3=CCCCC3)cnc2O[C@@H]1CN(C)Cc1ccccc1F | inactive
47 | Cc1noc(C)c1NC(=O)Nc1ccc2c(c1)C(=O)N([C@@H](C)CO)C[C@@H](C)[C@H](CN(C)S(=O)(=O)c1c(C)noc1C)OCCCC[C@@H](C)O2 | inactive
48 | COc1cc(CCC(=O)OCc2nnc(-c3ccccc3)o2)cc(OC)c1OC | inactive
49 | Nc1nnnn1NCc1cccc(OCc2ccccc2)c1 | inactive
50 | Cc1ccc(N2C(N)=NC(N)=NC2(C)C)c(C)c1 | inactive
51 | CCOC(=O)N1CCN(C(=O)c2ccc3c(=O)n(CCc4ccccc4)c(=O)[nH]c3c2)CC1 | inactive
52 | CN1C(=O)c2cc(NS(=O)(=O)c3ccc(Cl)cc3)ccc2OC[C@@H]2O[C@@H](CC(=O)N3CCc4ccccc4C3)CC[C@H]21 | inactive
53 | COc1cccc(C(=O)CN2C3=NCCCN3c3ccccc32)c1 | inactive
54 | CCCCN1C(=O)NC(NC(C)=O)(C(F)(F)F)C1=O (stereo unspecified) | inactive
55 | Cc1cccc(N=c2oc3cc(O)ccc3cc2C(N)=O)c1 | inactive
56 | O=C(Cn1ncc2c3ccccc3n(Cc3cccc(Cl)c3)c2c1=O)NCC1CCCO1 (stereo unspecified) | inactive
57 | O=c1c2ccccc2n(Cc2ccc(F)cc2)c(=O)n1C1CCCC1 | inactive
58 | N#Cc1cc(-c2ccccc2)nnc1Sc1ccc(Cl)cc1 | inactive
59 | COc1ccc(CN(Cc2cccn2C)C(=O)c2cc3cc(OC)ccc3[nH]2)cc1 | inactive
60 | Cn1c(-c2ccc(F)cc2)cnc1NCc1ccc(F)cc1 | inactive
61 | COc1cc(NC(=O)c2cccs2)c(C(=O)OCC(=O)NCc2ccco2)cc1OC | inactive
62 | Cc1ccc(CNC(=O)CNS(=O)(=O)c2cccc3nsnc23)cc1 | inactive
63 | COc1ccc(S(=O)(=O)Nc2ccc3c(c2)C(=O)N([C@H](C)CO)C[C@@H](C)[C@H](CN(C)S(=O)(=O)c2ccc(F)cc2)OCCCC[C@H](C)O3)cc1 | inactive
64 | CNC[C@@H]1Oc2ccc(NS(=O)(=O)c3c(C)noc3C)cc2C(=O)N([C@@H](C)CO)C[C@@H]1C | inactive
65 | Cc1nc(CSc2ccc(Cl)cc2)cc(N2CC(C)OC(C)C2)n1 (stereo unspecified) | inactive
66 | CC1CC(C)CN(CCCNC(=O)c2ccc3c(c2)NC(=O)C(N2CCCCC2)S3)C1 (stereo unspecified) | inactive

Row | SMILES | outcome
67 | Cc1ccc(NC(=O)c2cc(-c3cccs3)on2)cc1 | inactive
68 | CC(=O)c1cccc(NC(=O)c2cc(-c3cccs3)on2)c1 | inactive
69 | O=C(Nc1cccc(C(F)(F)F)c1)c1cc(-c2cccs2)on1 | inactive
70 | O=C(Nc1cc(Br)ccc1O)c1cc(-c2cccs2)on1 | inactive
71 | CCN(CCCNC(=O)C1CCC(=O)N1C(C)C)c1cccc(C)c1 (stereo unspecified) | inactive
72 | Cc1noc(C)c1S(=O)(=O)Nc1ccc2c(c1)C(=O)N([C@@H](C)CO)C[C@H](C)[C@H](CN(C)Cc1ccc3c(c1)OCO3)O2 | inactive
73 | O=C(Nc1ccccc1)Oc1cccc2cccnc12 | inactive
74 | COc1ccc(S(=O)(=O)Nc2ccccc2C(=O)NC(C)(C)C)cc1OC | inactive
75 | COc1ccccc1NS(=O)(=O)c1cccc(NC(=O)c2ccc3ccccc3n2)c1 | inactive
76 | C#CCOC(=O)c1ccccc1C(=O)N(CC)CC | inactive
77 | O=C(CCN1CCc2ccccc21)c1ccc2c(c1)OCCO2 | inactive
78 | COc1ccc(C2CC(=O)Oc3c(C(CCN4CCCCC4)c4ccc(N(C)C)cc4)c(OC)cc(OC)c32)cc1 (stereo unspecified) | inactive
79 | O=C(Nc1cnn(Cc2ccccc2)c1)c1cc2nc(-c3ccco3)cc(C(F)(F)F)n2n1 | inactive
80 | COc1ccc(S(=O)(=O)Nc2cccc3c2O[C@H](CN(C)CC2CCCCC2)[C@H](C)CN([C@H](C)CO)C3=O)cc1 | inactive
81 | Cc1cc(NC(=O)COC(=O)C2CCN(S(=O)(=O)c3c(Cl)cccc3Cl)CC2)no1 | inactive
82 | N#Cc1ccc(-c2nnnn2-c2ccc3c(c2)OCO3)cc1 | inactive
83 | COC(=O)c1ccccc1NC(=O)c1ccccc1OC | inactive
84 | COc1ccccc1N(CC(=O)Nc1ccc2c(c1)OCCO2)S(C)(=O)=O | inactive
85 | Cc1noc(C)c1S(=O)(=O)N1CCC(C(=O)N2CCN(c3ccccc3Cl)CC2)CC1 | inactive
86 | C[C@@H]1CCCCO[C@H](CN(C)CC2CCCCC2)[C@@H](C)CN([C@H](C)CO)C(=O)c2cc(NC(=O)CCCN(C)C)ccc2O1 | inactive
